SIRT5 block: sirtuin-5 (human) deacylase inhibition. Q9NXA8. Purified SirT5, succinyl-peptide AMC, trypsin-coupled fluorescence. inhibition, % at 15 µM. actives 1.1% (n = 330,000); in the data active = inhibition above about 15%
Target sequence (Q9NXA8 whole entry, looked up): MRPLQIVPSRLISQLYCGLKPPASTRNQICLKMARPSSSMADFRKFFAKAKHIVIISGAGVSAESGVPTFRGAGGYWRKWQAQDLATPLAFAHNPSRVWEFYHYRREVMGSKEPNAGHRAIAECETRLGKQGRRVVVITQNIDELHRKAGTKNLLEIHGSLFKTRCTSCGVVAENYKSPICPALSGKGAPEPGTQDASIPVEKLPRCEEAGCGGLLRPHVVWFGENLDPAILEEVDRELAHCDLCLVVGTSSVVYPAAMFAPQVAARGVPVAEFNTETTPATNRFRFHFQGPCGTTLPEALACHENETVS
LGR2 antag: blocks bursicon-induced cAMP signaling via Drosophila LGR2 | AID 720647 | actives 0.35% (n = 380,000) | inhibition, % at 9.99 µM | HEK293 LGR2, CRE-luciferase, bursicon-stimulated, 4 h;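 active = drop in luminescence signal, shown as inhibition above about 50% in the replicate tests, limit read from the data, passing the limit was not always enough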;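 note: agonist challenge used bursicon conditioned medium at about half maximal strength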
EWS-Fli block: EWS/Fli transcriptional activity inhibition. AID 651661. actives 0.67% (n = 350,000). inhibition, % at 12.6 µM. A673 NR0B1-luciferase reporter, viability-normalised;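 active = mean inhibition of at least 50% after viability correction, with every replicate also passing that limit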;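 note: firefly luciferase signal divided by Alamar Blue viability fluorescence both relative to DMSO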
PAX8 inh HTS: inhibitors of PAX8 transcriptional activity in RMG-I cells | inhibition, % at 12.6 µM | AID 652154 | actives 1.2% (n = 360,000) | RMG-I TPO-luciferase reporter, SteadyGlo, 24 h;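 active = mean replicate inhibition at least 60% with every replicate also reaching 60%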;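 note: luciferase light reporting Pax8 driven TPO promoter activity; plate controls were median of neutral control wells for no effect and mitoxantrone controls for full effect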
PGC1a acetyl inh: PGC1a acetylation modulation, inhibitor mode | U2OS PGC1a acetylation, AlphaScreen anti-acetyl-lysine; with virally co-expressed GCN5 acetyltransferase | inhibition, % at 15.6 µM | actives 0.17% (n = 350,000);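 active = every replicate shows inhibition of at least 40%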;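 note: 0% = neutral control wells and 100% = positive control wells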
rRNA inh HTS: inhibits bacterial ribosomal RNA function over humanized ribosomes | actives 1.6% (n = 350,000) | E. coli WT GFP vs humanized-ribosome RFP mutants, fluorescence, 24 h; stronger effect = lower value; DMSO median 0, no signal -100 | GFP signal change (wild-type ribosome), % (test concentration not listed) | AID 720706;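 active = significant combined selectivity score with lowered wild-type GFP, culture density cut under 30%, mutant RFP and density less affected; inactive = any of these conditions unmet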
An asterisk follows results filed as active; ? = inconclusive; / = not tested or not shown; ! = not confirmed by another sample. Sampled rows, rich in hits. Any-hit rate of the full collection: about 3.4%.

SMILES	SIRT5 block	LGR2 antag	EWS-Fli block	PAX8 inh HTS	PGC1a acetyl inh	rRNA inh HTS
Cc1ccccc1C(=O)N/N=C/c1ccccn1	-4	57*	-50	-104	2	5
N#Cc1c(N)[nH]c(=S)c(C#N)c1-c1ccccc1	/	/	/	/	20	/
CC(C)C#Cc1cnc2c(c1)C(=O)N([C@@H](C)CO)C[C@H](C)[C@@H](CN(C)C(=O)c1ccccc1)O2	1	-7	-8	-2	-7	-5
Cc1ccc(S(=O)(=O)N(C)C[C@H]2Oc3ccc(NC(=O)Nc4ccc(C(F)(F)F)cc4)cc3CC(=O)N([C@@H](C)CO)C[C@@H]2C)cc1	6	12	-5	-11	4	1
CCCNC(=O)N1CC2(CN(CC3CCOCC3)C2)c2c([nH]c3cc(OC)ccc23)[C@H]1CO	-1	-14	5	/	9	1
CN(C)S(=O)(=O)c1ccc(C(=O)OCC(=O)c2ccc3c(c2)NC(=O)CO3)cc1	0	-11	-5	-9	10	11
COc1ccccc1NC(=O)N1CC(=O)N2[C@H](CO)[C@@H](c3ccc(C#CC4CC4)cc3)[C@H]2C1	22*	-12	1	14	18	-3
N/C(Cc1ccc(Cl)cc1Cl)=N\OC(=O)c1ccc(Br)o1	-1	4	0	7	-16	-22*
Cc1cccc(S(=O)(=O)NC[C@@H]2CC[C@H]3NC[C@H]3O2)c1	1	/	-8	/	1	/
CC1CCc2c(sc3nc(C(C)(C)C)nc(N4CCN(C(=O)CCl)CC4)c23)C1 (stereo not drawn)	-4	/	69*	22	19	-40
Cc1cc(-c2ccccc2)n2ncc(-c3ccccc3)c2n1	9	60*	38	-8	/	26
CCOc1ccc(OCC)c(NC(=O)CSc2nc3c(c(=O)n(C)c(=O)n3C)n2CC)c1	/	/	/	/	-5	/
Cc1ccc(C(=O)/C=C/c2cc(C#N)n(C)c2C)cc1	22*	-45	-48	-11	-6	4
Nc1nnc(CC(=O)N/N=C/c2ccccc2OCc2ccc(F)cc2)s1	-6	1	-21	3	61*	-6
O=C(CSCc1cccc(Br)c1)N=Nc1c(O)[nH]c2ccccc12	/	/	/	17	/	/
C[C@@H]1CN([C@H](C)CO)C(=O)Cc2cc(NC(=O)Nc3ccc4c(c3)OCO4)ccc2O[C@H]1CN(C)CC1CCCCC1	17*	-2	-3	23	-11	-11
Cc1ccc(S(=O)(=O)N(C)C[C@H]2Oc3ccc(NC(=O)Nc4ccc(C(F)(F)F)cc4)cc3CC(=O)N([C@H](C)CO)C[C@H]2C)cc1	11	1	6	63*	3	7
CCCCNC(=S)Nc1ccccc1Cc1ccccc1	1	9	4	-6	-14	-43*
COc1cc(CCC(=O)N2CCN(c3ccccc3)CC2)cc(OC)c1OC	29*	2	-1	-1	/	-7
COc1ccc(Nc2nc(OC)nc(N3CCOCC3)n2)cc1	-3	-6	-9	-2	0	6
CCC[C@H](CN[C@@H](CNC)[C@H](C)CC)NCCc1cc(C(F)(F)F)cc(C(F)(F)F)c1	/	63*	52*	97*	-4	-58
CC(C)N1C(=O)/C(=C\c2nc3ccccc3c(=O)[nH]2)c2ccccc21	-1	98*	14	/	/	-1
CC(C)CCCCCCCCCCCCC(=O)NCC(=O)NC1C(C)OC(Nc2ncnc3nc[nH]c23)C(O)C1O (stereo not drawn)	/	/	23	106*	?	/
COc1ccc(NC(=O)c2cc(-c3ccccc3Cl)on2)cc1	-3	-35	-78	-29	/	3
COc1ccc(N2C(=O)CC(c3cc(OC)c(OC)c(OC)c3)CC2=O)cc1	0	/	25	15	5	2
CN(C)C(=O)c1ccc(-c2ccc(C3[C@@H]4CN(C(=O)c5ccccn5)C[C@H]3N4)cc2)cc1 (stereo partly drawn)	/	-2	-2	-2	-1	5
O=C(CCN1C(=O)c2ccccc2S1(=O)=O)Nc1cccc(F)c1	-3	9	-6	/	/	3
COc1ccc(C#Cc2ccc([C@@H]3[C@H](CO)N4CCCCN(C(=O)Nc5ccccc5)C[C@@H]34)cc2)cc1	-1	-13	70*	54	-78	-60
CC1CCCC(NC(=O)COC(=O)CCSc2ccccc2)C1C (stereo not drawn)	16*	-13	-3	12	1	19
CC(=O)NC(Cc1ccc(F)c(F)c1)C(=O)NC1CCN(c2c(Cc3ccccc3)c(C)nc3ncnn23)CC1 (stereo not drawn)	-5	-3	-44	13	-8	-6

Compound activity (PubChem)
